Experimental data: PubChem BioAssay (NCATS)
Records with an inconclusive call do not appear. A number with no mark means an inactive call. Activity calls are given as the source filed them. The call rests on the fitted dose curve; in most records, active means well fitted inhibition curve with a large enough effect; inconclusive means small, poorly fitted or top-dose-only effect; inactive means no such curve, though single readings can be large or run the other way.

biological target: Chromobox protein homolog 1 (Homo sapiens) (UniProt P83916); test: qHTS Validation Assay for Inhibitors of HP1-beta Chromodomain Interactions with Methylated Histone Tails (AID 488953); details: HP1-beta chromodomain / methylated histone peptide binding assay; series mostly up to 114 µM; activity change, negative = inhibition: at the top concentration; further: nearly all actives have a fitted effect of over 50% in size
Sequence (P83916 whole entry, looked up): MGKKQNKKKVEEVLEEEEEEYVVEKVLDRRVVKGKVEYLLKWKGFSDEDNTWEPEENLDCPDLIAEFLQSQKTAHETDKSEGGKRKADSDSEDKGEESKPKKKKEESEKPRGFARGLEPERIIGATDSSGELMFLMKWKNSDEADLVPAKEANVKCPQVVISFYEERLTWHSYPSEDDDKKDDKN
From the text: As our understanding of epigenetics expands, it is becoming clear that players in this field are potential targets for drug development. This area of epigenetic therapy has established applications for the treatment of cancer and neurological diseases. We have been involved in this field for a number of years and have performed high-throughput screens to identify the first small molecule inhibitors of protein methyltransferases. These methyltransferases target multiple substrates, and thus regulate many arms of an epigenetic pathway. The methylation of different substrates often generates docking sites for effector proteins that harbor binding domains (chromo, tudor, PHD, MBT and ANK repeats).
It has been proposed that the binding sites generated for different proteins by these post-translational modifcations mediate downstream effects on chromatin. Consistent with this theory, di- and tri-methylation of histone H3K9 facilitates the binding of heterochromatin protein HP1. The HP1 protein harbors a chromodomain that is responsible for the methyl-dependent interaction between HP1 and lysine 9 of histone H3. HP1 was first described in flies as a heterochromatin associated protein that can regulate gene silencing. It harbors a chromodomain that binds H3K9me3. In addition, it harbors a chromoshadow domain that interacts with a large number of proteins that are involved in heterochromatin formation and gene repression. There are three highly related HP1 isoforms. All three variants are associated with pericentric heterochromatin and it is not clear whether they have specific or redundant functions. MPP8 is also involved in the repression of gene in euchromatic regions (unpublished data) and like HP1 its chromodomain binds H3K9me3. MPP8 harbors an ankyrin repeat region that is likely involved in binding and recruiting interacting proteins with transcriptional repressive function, much like the chromoshadow domain of HP1 does.
We hypothesize that by inhibiting specific protein-protein interactions we will be able to develop compounds that block a single arm of an epigenetic pathway. The specificity attained by blocking a single protein-protein interaction will be far greater than that attained by blocking the enzyme that regulates one of many interactions.
Low-affinity protein-protein interactions (Kd in the single- to double-digit micromolar range) such as those discussed here have been very difficult to assay by traditional techniques such as fluorescence polarization or fluorescence resonance energy transfer. We have developed a sensitive chemiluminescence-based assay (Quinn, et al. 2009), which serves as the starting point for this project.
The following is a validation assay to identify lead compounds that can block methyl-dependent protein-protein interactions (specifically HP1-beta), which can be used as probes to analyze these methyl-driven interactions and perhaps even developed into targeted epigenetic therapies.
Assay Provider: Mark T. Bedford, MD Anderson
Screening Center PI: Austin, C.P.
Screening Center: NIH Chemical Genomics Center [NCGC]
To each well, 2 uL of HP1-beta protein (final 50 nM) and 1 uL biotinylated histone peptide trimethylated at Lys9 [b-H3(1-18)K9me3] (final 50 nM) was added in 1x PBS buffer, pH 7.4, containing 0.01% Tween-20 using a nanoliter dispenser. Formation of a protein-peptide complex proceeded at room temperature for 30 min. A Kalypsys pin-tool was employed to transfer 23 nL of library compound solution in DMSO to each well. Aurintricarboxylic acid (ATA) was used as an intraplate control with a 12-point titration in duplicate. Following a 30 min incubation of the protein-peptide complex with compounds at room temperature, a mixture of 40 ug/mL each streptavidin-coated donor and nickel chelate acceptor AlphaScreen beads (final 10 ug/mL) was added in a 1 uL dispense for a final volume of 4 uL. Plates were incubated protected from the light for 30 min at room temperature. […]
On the % scale 0 is the no-effect control and ±100 the full control effect; potency means the concentration at half of the fitted maximal effect.

SMILES | activity change, negative = inhibition [%] | Potency
CC(N)(Cc1ccc(O)cc1)C(=O)O (stereo not given) | -2.68 | 
c1ccc(C2CN3CCSC3=N2)cc1 (stereo not given) | 22.8 | 
NCCCNCCCCNCCCN | 0.553 | 
CSc1nc(N)c2ncn([C@@H]3O[C@H](COP(=O)(O)OP(=O)(O)O)C(O)[C@H]3O)c2n1 (stereo not given in full) | -1.66 | 
N[C@@H](Cc1ccc(O)c(I)c1)C(=O)O | -14.6 | 
Nn1nnc2ccccc21 | -5.09 | 
O=C(O)C1CCCNC1 (stereo not given) | 2.05 | 
N[C@H]1CONC1=O | -1.86 | 
C[C@](Cc1ccc(O)c(O)c1)(NN)C(=O)O | 16.8 | 
CSC(N)=NCCC[C@H](N)C(=O)O | -5.33 | 
CC(=O)[C@H]1CCC2C3CC=C4C[C@@H](OS(=O)(=O)O)CC[C@]4(C)C3CC[C@@]21C (stereo not given in full) | -6.71 | 
NC(N)=N[C@@H](CCC(=O)O)C(=O)O | 3.19 | 
CC(=O)SC1CC2=CC(=O)CC[C@]2(C)C2CC[C@@]3(C)C(CC[C@@]34CCC(=O)O4)C12 (stereo not given in full) | -6.87 | 
NCCCCN=C(N)N | -3.81 | 
CC(C)NC[C@H](O)COc1cccc2ccccc12 | 15.8 | 
Nc1nc2ccc(Cl)cc2c2nc(-c3ccco3)nn12 | -5.39 | 
O=c1[nH]c(=S)[nH]c(-c2ccccc2)c1Cc1c(O)ccc2ccccc12 |  | 44.7 µM (active)
COc1cc(C(O)C(=O)O)ccc1O (stereo not given) | -4.94 | 
CC1CCN(CC[C@H]2CCCN2S(=O)(=O)c2cccc(O)c2)CC1 | -7.54 | 
COc1ccc2c(c1)c(CC(=O)O)c(C)n2Cc1ccc(Cl)cc1 |  | 0.0067 µM (active)

SMILES | activity change, negative = inhibition [%] | Potency
Oc1cc(O)c2c(c1)O[C@H](c1ccc(O)c(O)c1)[C@@H](O)C2 | -4.68 | 
N#Cc1cc2nc(O)c(O)nc2cc1[N+](=O)[O-] | 6.69 | 
O=c1ccc2c(OCCCCc3ccccc3)c3ccoc3cc2o1 | 55.5 | 
CN(C)C(=O)/N=N/C(=O)N(C)C |  | 20 µM (active)
CNc1ncnc2c1ncn2[C@H]1C[C@H](OP(=O)(O)O)[C@@H](COP(=O)(O)O)O1 | 3.21 | 
CC1=C(/C=C/C(C)=C/C=C/C(C)=C\C(=O)O)C(C)(C)CCC1 | -8.2 | 
O=C(c1ccc2c(c1)OCCO2)N1CCCCC1 | 19.2 | 
c1ccc(C(NCCNC(c2ccccc2)c2ccccc2)c2ccccc2)cc1 | 19.1 | 
Nc1ncnc2c1ncn2C1CCCC1 | 4.02 | 
NC(N)=NC(N)=Nc1ccccc1 | -6.52 | 
CCCCOC(=O)NS(=O)(=O)c1sc(CC(C)C)cc1-c1ccc(Cn2c(CC)nc3c(C)cc(C)nc32)cc1 | -7.21 | 
CCCCCCCCCCC/C=C\C(C)(C)/C=C\CCCC(=O)O | 52.9 | 
Nc1ncnc2c1ncn2C1CCCO1 (stereo not given) |  | 0.006 µM (active)
NC1CONC1=O (stereo not given) | -2.37 | 
Nc1nc2c(cnn2CCc2ccccc2)c2nc(-c3ccco3)nn12 | 12.5 | 
CC(=O)NCCc1c[nH]c2ccc(O)cc12 | -1.21 | 
CCOC(=O)C12CC1/C(=N/O)c1ccccc1O2 (stereo not given) | -3.76 | 
CC(C)(C)c1cc(/C=C(\C#N)C(N)=S)cc(C(C)(C)C)c1O |  | 11.2 µM (active)
CSC(=N)N | -1.52 | 
CC[C@H](NC(=O)c1c(C)c(-c2ccccc2)nc2ccccc12)c1ccccc1 | -7.54 | 
